Experimental findings from PubChem BioAssay AID1259336 (Sattelle Laboratory, UCL Respiratory, Division of Medicine, …, 2017) are described below.

Molecules are shown by their SMILES. The source made the active and inactive calls. Rule as the data show it: active = log2 fold change growth below about -1.8; inactive = the rest.

The test can be described thus: anthelmintic activity against nematode growth – whole organism, log2 fold change (AID 1259336).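 Also: growth scored by imaging after five days at 20 °C.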 To be noted: C. elegans growth, anthelmintic screen; hits give low values.
For the compound `CC(=O)N1CCc2cc3nc(C)cc(C)c3cc21`, the log2 fold change growth was 0.139 (inactive).
Then `Nc1nccc2ccc(-c3ccc4nccn4c3)cc12`, with 0.14 (inactive); and `COc1ccc(C2=NN(C3CCCCCC3)C(=O)C2(C)C)cc1OCCCCOc1ccc(-c2nn[nH]n2)cc1`, with -0.216 (inactive).
In the case of `CCc1nc2ccc(C(=O)NCc3ccc4c(c3)OCO4)cn2c1N(C)Cc1cccs1`, the log2 fold change growth was -0.917 (inactive).
Turning to `COc1ccc(Nc2ccccc2NC(=O)c2ccc(=O)[nH]c2)cc1`, the log2 fold change growth was -0.31 (inactive).
For `Cc1ncc(-c2ccnc(Nc3ccc(S(C)(=O)=O)cc3)n2)n1C(C)C`, the log2 fold change growth was 0.268 (inactive).
As for `COc1cc(C2=NCCN2)ccc1-c1cn(-c2cccc(C3=NCCN3)c2)nn1`, the figure is -0.121 (inactive); as for `COc1ccc(C2=NCCN2)cc1-c1cn(-c2cccc(C3=NCCN3)c2)nn1`, 0.077 (inactive); as for `O=C(Nc1ccc(C(F)(F)F)c(C(F)(F)F)c1)c1cc(Cl)ccc1O`, 0.513 (inactive).
As for `N=C(N)c1ccc(-c2cc(-c3ccccc3)on2)cc1`, the figure is 0.247 (inactive).
Then `c1coc(CNc2nc(N3CCCCC3)nc3ccccc23)c1`, with -0.141 (inactive); and `O=C(CN1CCOCC1)Nc1ccc2ncnc(Nc3ccc(OCc4cccc(F)c4)c(Cl)c3)c2c1`, with -0.76 (inactive).
With `O=C(N[C@H]1CCN(c2ccnc3ccccc23)C1)c1cccc(C(F)(F)F)c1`, the log2 fold change growth is 0.541 (inactive).
On to `CCOC(=O)NC(=O)c1ccsc1NC(=O)c1nc2ccccc2s1`, for which the log2 fold change growth was -3.88 (inactive).
As for `NCC(=O)N1CCn2c(nc(-c3ccccc3)c2Nc2ccc3c(c2)OCO3)C1`, the figure is 0.0553 (inactive).
